According to ChEMBL document CHEMBL3988442, “University of Dundee, Small-Polar-MMV Screening Library” (2021):
For some assays here: Results with a measured potency or affinity are listed apart.

Assays:
Parameters in all cases: scale not given: direction of the effect not stated beside the values
[1] = biological target: Protein translocase subunit SecA (Escherichia coli (strain K12)) (UniProt P10408); assay: Assay to Identify E. coli SecA ATPase Inhibitors; type: functional; settings: 30 µM
[2] = biological target: T1, Ubiquitin-activating enzyme e1, putative (Leishmania donovani (strain BPK282A1)) (UniProt E9BSI1); assay: Leishmania donovani Ubiquitin Activating Enzyme (LdE1); type: functional; settings: 30 µM
T1 sequence (whole entry): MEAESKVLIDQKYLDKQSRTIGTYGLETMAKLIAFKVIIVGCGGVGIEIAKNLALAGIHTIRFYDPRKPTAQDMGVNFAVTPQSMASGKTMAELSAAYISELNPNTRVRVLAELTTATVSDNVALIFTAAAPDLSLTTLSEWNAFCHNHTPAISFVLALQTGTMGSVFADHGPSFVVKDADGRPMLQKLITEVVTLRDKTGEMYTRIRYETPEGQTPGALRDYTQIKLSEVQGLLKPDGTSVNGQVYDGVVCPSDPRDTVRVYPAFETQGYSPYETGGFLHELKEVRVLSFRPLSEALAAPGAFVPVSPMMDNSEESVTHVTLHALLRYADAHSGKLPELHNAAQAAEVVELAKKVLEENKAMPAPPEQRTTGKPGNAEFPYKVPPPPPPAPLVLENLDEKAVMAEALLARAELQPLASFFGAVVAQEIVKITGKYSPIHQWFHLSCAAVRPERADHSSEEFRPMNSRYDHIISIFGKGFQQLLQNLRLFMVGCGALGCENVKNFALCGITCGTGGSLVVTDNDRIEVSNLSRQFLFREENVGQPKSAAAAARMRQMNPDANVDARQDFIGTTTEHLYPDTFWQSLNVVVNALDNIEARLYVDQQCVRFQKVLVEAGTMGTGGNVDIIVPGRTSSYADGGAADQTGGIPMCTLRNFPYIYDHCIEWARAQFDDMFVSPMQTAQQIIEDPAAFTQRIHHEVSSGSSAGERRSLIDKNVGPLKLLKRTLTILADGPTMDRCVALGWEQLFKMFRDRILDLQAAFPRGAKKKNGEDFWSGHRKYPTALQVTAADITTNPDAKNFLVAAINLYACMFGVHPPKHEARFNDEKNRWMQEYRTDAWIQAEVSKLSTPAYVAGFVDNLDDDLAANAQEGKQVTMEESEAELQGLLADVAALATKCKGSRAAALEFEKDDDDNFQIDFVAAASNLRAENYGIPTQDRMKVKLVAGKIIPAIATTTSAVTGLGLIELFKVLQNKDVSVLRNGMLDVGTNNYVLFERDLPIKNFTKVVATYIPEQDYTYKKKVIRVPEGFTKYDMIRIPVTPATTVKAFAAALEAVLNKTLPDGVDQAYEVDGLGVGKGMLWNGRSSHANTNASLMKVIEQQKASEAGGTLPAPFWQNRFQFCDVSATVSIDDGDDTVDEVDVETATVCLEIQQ

[3] = biological target: AMP-activated protein kinase, AMPK (Homo sapiens) (UniProt P54646+O43741+P54619+Q9UGJ0+Q9Y478+Q13131+Q9UGI9); assay: AMP-dependent Kinase enzyme assay. An in vitro enzyme assay that detects ADP turnover that is directly proportional to AMPK activity. This uses naive AMPK that is activated during the assay with MK-8722; type: functional; settings: 30 µM
[4] = biological target: Sialic acid-binding Ig-like lectin 9 (Homo sapiens) (UniProt Q9Y336); assay: Hs-Siglec9 ALPHAscreen SOP 20170721; settings: 10 µM
Sialic acid-binding Ig-like lectin 9 (Homo sapiens), sequence (Q9Y336 whole entry): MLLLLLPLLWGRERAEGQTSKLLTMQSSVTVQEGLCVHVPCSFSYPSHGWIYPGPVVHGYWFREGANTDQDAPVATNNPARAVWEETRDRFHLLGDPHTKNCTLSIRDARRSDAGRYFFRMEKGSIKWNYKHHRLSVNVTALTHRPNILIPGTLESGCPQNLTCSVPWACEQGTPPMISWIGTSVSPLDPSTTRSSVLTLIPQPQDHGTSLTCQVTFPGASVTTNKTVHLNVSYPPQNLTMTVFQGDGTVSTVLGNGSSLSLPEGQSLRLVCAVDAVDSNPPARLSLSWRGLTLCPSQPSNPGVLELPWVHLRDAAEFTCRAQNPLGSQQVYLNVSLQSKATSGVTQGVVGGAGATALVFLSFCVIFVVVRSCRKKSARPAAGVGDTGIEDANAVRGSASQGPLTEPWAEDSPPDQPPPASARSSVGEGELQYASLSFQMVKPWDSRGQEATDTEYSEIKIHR

[5] = system: Trypanosoma cruzi; assay: Trypanosoma cruzi phosphomannomutase and mannose-1-phosphate guanylyltransferase assay; type: functional; settings: 10 µM
[6] = biological target: T2, Arginase-2, mitochondrial (Homo sapiens) (UniProt P78540); assay: in vitro enzyme assay to detect the production of urea directly proportional to the activity of Arginase II; type: functional; settings: 33.3 µM; also: in the data most compounds retested in dose-response had high values
T2 sequence (whole entry): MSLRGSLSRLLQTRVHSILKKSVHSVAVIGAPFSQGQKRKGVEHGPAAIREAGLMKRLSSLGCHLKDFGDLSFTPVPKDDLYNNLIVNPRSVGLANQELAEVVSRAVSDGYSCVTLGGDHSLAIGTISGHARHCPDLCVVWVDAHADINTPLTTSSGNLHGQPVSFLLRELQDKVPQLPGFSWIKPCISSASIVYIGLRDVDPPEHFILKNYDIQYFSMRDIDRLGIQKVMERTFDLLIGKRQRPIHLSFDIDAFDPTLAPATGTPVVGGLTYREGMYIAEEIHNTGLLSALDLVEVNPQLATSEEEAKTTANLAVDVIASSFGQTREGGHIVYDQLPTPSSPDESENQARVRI

[7] = biological target: T3, Proteasome subunit beta (Trypanosoma cruzi) (UniProt O96673); assay: Trypanosoma cruzi proteasome chymotrypsin-like activity (TcProtChymo) assay.; also: in the data most compounds retested in dose-response had high values; type: functional; settings: 9.37 µM
T3 sequence (whole entry): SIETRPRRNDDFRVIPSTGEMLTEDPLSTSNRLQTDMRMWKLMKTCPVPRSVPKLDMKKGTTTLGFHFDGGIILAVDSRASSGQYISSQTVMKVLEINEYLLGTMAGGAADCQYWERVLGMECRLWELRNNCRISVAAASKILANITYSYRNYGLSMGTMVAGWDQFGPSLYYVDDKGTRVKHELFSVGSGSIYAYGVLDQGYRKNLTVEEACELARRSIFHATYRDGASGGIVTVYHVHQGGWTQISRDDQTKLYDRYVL

[8] = organism: Homo sapiens; assay: To identify inhibition of the IFN signalling (Jak-Stat) pathway via expression of an eGFP reporter gene under the control of an IFN-stimulated response element (ISRE) containing MxA promoter.; type: functional; settings: 30 µM
[9] = biological target: T4, Tyrosyl-tRNA synthetase, putative (Trypanosoma cruzi (strain CL Brener)) (UniProt Q4DSP6); assay: Trypanosoma cruzi tyrosyl tRNA synthetase (TcYRS) _High Tyrosine SOP; type: functional; settings: 30 µM; also: in the data most compounds retested in dose-response had high values
T4 sequence (whole entry): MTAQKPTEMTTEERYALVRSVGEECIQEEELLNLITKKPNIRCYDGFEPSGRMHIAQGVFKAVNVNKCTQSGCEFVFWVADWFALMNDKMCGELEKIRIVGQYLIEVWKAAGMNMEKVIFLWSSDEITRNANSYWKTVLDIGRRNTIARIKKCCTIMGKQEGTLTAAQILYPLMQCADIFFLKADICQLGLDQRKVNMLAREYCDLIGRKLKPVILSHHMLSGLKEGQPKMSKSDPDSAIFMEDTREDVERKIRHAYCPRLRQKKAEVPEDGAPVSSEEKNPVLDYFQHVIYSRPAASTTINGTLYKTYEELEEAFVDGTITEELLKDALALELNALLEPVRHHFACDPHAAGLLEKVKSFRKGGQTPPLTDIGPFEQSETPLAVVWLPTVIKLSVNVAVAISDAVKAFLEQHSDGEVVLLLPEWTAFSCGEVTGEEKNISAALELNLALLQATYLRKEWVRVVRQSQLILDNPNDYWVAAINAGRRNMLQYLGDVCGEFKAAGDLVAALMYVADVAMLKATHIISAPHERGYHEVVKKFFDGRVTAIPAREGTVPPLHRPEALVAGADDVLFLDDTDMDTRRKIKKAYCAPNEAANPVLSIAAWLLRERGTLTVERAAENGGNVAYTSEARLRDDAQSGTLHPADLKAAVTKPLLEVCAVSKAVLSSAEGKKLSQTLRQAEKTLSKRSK

[10] = biological target: T4, Tyrosyl-tRNA synthetase, putative (Trypanosoma cruzi (strain CL Brener)); assay: Trypanosoma cruzi tyrosyl tRNA synthetase (TcYRS) SOP; type: functional; settings: 30 µM
[11] = biological target: Chromo domain-containing protein 1 (Saccharomyces cerevisiae (strain ATCC 204508 / S288c) (Baker's yeast)) (UniProt P32657); assay: ScCHD-1 Enzyme Inhibition Assay; type: functional; settings: 30 µM; also: in the data most compounds retested in dose-response had high values
Chromo domain-containing protein 1 (Saccharomyces cerevisiae (strain ATCC 204508 / S288c) (Baker's yeast)), sequence (P32657 whole entry, the tested form may be a part): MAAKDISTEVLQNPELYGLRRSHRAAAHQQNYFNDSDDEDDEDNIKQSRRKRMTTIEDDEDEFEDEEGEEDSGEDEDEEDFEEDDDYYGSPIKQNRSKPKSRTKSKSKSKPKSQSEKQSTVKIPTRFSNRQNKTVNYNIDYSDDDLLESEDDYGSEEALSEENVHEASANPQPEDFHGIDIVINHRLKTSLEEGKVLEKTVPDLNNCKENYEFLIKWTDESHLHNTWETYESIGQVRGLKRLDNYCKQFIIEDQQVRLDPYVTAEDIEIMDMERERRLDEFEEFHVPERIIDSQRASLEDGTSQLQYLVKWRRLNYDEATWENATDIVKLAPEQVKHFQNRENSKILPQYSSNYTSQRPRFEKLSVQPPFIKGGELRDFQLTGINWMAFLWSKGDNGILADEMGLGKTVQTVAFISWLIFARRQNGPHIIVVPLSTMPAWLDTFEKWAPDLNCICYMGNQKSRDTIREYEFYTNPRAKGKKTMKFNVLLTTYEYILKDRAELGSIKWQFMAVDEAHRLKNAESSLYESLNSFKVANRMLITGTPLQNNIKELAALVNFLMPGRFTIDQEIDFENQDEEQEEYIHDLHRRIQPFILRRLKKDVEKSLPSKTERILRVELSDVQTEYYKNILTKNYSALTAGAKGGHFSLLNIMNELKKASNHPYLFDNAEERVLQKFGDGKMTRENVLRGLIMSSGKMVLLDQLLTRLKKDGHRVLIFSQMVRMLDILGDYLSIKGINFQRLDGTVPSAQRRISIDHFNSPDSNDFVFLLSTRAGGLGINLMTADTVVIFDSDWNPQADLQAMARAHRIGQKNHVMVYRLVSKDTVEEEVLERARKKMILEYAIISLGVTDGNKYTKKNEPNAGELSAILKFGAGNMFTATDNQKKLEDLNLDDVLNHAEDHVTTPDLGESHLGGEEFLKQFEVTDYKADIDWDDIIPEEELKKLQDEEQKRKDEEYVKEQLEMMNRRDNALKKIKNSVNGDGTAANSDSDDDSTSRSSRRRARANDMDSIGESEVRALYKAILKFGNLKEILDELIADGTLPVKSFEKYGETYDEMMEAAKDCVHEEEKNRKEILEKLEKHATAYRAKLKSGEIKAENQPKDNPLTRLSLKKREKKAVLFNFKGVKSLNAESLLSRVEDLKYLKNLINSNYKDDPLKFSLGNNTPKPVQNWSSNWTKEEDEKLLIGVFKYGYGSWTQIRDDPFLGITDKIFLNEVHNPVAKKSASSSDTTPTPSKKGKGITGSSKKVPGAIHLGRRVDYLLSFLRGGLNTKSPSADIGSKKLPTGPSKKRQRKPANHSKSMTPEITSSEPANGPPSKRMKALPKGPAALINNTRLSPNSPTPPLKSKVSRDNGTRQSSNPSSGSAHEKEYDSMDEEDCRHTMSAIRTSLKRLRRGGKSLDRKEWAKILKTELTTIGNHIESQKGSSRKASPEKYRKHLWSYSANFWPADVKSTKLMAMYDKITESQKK

Protein translocase subunit SecA (Escherichia coli (strain K12)), sequence (P10408 whole entry): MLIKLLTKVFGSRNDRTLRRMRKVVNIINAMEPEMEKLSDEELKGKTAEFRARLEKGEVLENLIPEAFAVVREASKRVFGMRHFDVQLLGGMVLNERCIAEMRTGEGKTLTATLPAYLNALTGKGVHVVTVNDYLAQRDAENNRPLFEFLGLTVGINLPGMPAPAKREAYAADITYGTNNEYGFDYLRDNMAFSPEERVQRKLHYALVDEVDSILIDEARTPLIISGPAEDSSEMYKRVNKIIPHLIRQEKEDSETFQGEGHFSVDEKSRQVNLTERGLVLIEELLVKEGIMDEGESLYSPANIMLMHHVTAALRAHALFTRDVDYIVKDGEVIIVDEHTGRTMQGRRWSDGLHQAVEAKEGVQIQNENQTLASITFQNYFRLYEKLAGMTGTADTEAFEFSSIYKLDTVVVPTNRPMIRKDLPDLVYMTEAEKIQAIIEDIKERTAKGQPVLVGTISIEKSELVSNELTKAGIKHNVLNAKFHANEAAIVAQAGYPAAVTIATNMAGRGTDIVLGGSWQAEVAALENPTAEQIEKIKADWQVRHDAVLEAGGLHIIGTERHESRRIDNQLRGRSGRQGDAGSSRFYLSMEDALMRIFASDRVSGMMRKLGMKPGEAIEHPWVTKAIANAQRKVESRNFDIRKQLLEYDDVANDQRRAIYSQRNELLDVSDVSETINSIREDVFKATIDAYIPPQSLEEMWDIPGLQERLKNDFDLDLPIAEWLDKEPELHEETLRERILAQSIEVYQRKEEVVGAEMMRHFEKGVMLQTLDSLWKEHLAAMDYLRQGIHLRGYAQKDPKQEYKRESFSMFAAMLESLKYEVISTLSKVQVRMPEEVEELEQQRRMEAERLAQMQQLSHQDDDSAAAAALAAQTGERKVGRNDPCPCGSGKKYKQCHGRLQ

SMILES | Percent Effect [1] [%] | Percent Effect [2] [%] | Percent Effect [3] [%] | Percent Effect [4] [%] | Percent Effect [5] [%] | Percent Effect [6] [%] | Percent Effect [7] [%] | Percent Effect [8] [%] | Percent Effect [9] [%] | Percent Effect [10] [%] | Percent Effect [11] [%]
Cc1cccc2nc(C(=O)N3CCC(Nc4cccnn4)CC3)cn12 | -4.19 | 5.2 | 2.91 | 37.9 | -0.0979 | -1.47 | 8.16 | 3.1 | 0 | 9.41 | -18.7
CCn1cc(CNC2CC(=O)N(CCc3cccc(Cl)c3)C2)cn1 (stereo unspecified) | -5.27 | 8.22 | 1.5 | 35.6 | 0.397 | -3.99 | 8.65 | 2.71 | 2.08 | 8.64 | -4.3
CCc1nc(CC(=O)N2CCN(c3cnccn3)CC2)cs1 | -4.23 | 16.5 | 1.43 | 5.88 | 1.95 | 1.94 | 0.343 | 11.8 | 1.04 | 17.7 | -26.3
CC(C)CN1C[C@H]2CCN(c3ncccn3)CC[C@H]2S1(=O)=O | -1.59 | 20.8 | -1.01 | 12.2 | 6.39 | -15.2 | 15 | -0.732 | 6.45 | 13.6 | 118
N#Cc1cn(C2CC2)c(=O)n(CC(O)c2ccccc2F)c1=O (stereo unspecified) | -3.42 | 21.1 | -2.46 | 7.51 | 6.58 | -1.15 | 10.7 | 0.878 | 6.37 | 19.5 | -13.4
CC1CCCN(Cc2coc(-c3cccc(F)c3)n2)C1 (stereo unspecified) | -5.97 | 2.6 | 8.2 | 7.31 | 1.31 | 2.49 | -0.507 | 3.77 | 5.83 | 2.44 | 0.197
CCCn1nccc1C(=O)N1CCCN(CCCc2ccccc2)CC1 | -5.36 | 11 | -4.71 | 8.5 | 7.14 | -4.79 | 16.2 | 4.05 | 7.29 | 8.64 | -1.42
COc1cccc2c1OCC(CNC(=O)CNC(N)=O)C2 (stereo unspecified) | -5.81 | 10.8 | -3.03 | 22.4 | 7.33 | 1.24 | 4.72 | -5.45 | 5.38 | 13.6 | -9.37
CC(NC1(CNC(=O)CC(C)(C)C)CCOCC1)c1ccccc1 (stereo unspecified) | -5.63 | 8.11 | 1.15 | 15.6 | -0.684 | 4.22 | 9.19 | -9.78 | 3.23 | 11.1 | -2.98
N#Cc1cccc(CS(=O)(=O)NCC(O)Cc2ccccc2)c1 (stereo unspecified) | -4.15 | -2.67 | 0.717 | 0.263 | 0.682 | -3.12 | 1.4 | 6.52 | 0.546 | 3.7 | 1.24
Cc1cnccc1N1CCCN(C(=O)CCCS(N)(=O)=O)CC1 | -2.12 | 5.48 | 6.21 | 1.68 | 1.37 | 15.4 | 8.87 | -6.07 | 2.15 | 12.5 | 0.551
COc1ccc(NC(=O)c2ccc[nH]2)c(N2CCN(C(C)=O)CC2)n1 | -1.32 | 10.8 | -4.59 | -2.38 | 0.781 | 37.1 | 7.18 | -7.2 | 6.93 | 13.4 | -6.01
COCCCNC(=O)CN(C)C(=O)c1cc(C)ccc1O | -3.14 | 16.2 | -6.15 | -4.94 | -5.48 | -0.924 | 7 | -3.62 | 3.96 | 15.8 | -7.89
Cc1ccc2c(n1)N(C)CCN(C(=O)C1CC1)C2 | 1.38 | 8 | 0.651 | 2.31 | -8.69 | -54.3 | 7.69 | 12.1 | 2.08 | 17.5 | -6.8
c1csc(-c2nc(CN3CCOC(Cn4cccn4)C3)co2)c1 (stereo unspecified) | -4.59 | 18.9 | -12.4 | 19.6 | 6.32 | -8.82 | 9.01 | 16.2 | 7.39 | 23.5 | -11.2
Cc1noc(C)c1CN1CCN(Cc2ccncc2)c2ncccc2C1 | -3.04 | 8 | 4.68 | 2.81 | -6.5 | -1.17 | 2.56 | 16.7 | 7.45 | 8.97 | -0.129
